Here are results for 14 compounds from PubChem BioAssay.

In general, inhibition refers to the change of the read-out against control, counted positive when it falls.

Calls of active or inactive are those of the source.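 How the source made its calls, unless noted: active means inhibition of the reporter signal at or above 50%; inactive means inhibition below 50%.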

Assay [1] can be described thus: inhibitors of TNFa-induced NFkB p65 translocation, primary screen, imaging, HUVEC, MLSMR starter and 10KST1 sets (AID 438;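 active means inhibition above 20% together with a positive visual image hit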;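 further: compound added about 3h40 before a 20 min TNFalpha stimulation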;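 on inhibition: signal is the nuclear over cytoplasmic p65 intensity ratio per well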). Particulars: HUVEC TNFa-induced p65 nuclear translocation; cell count: measured here: nuclei count (cytotoxicity indicator), at 2.08 µM; inhibition: at 2 µM, stronger effect = higher value, 0% TNFa-plus-vehicle, 100% no-TNFa wells.
The nature of assay [2]: inhibitors of mutant huntingtin aggregation, primary screen, imaging, exon1htt(103Q)mCFP cells, high-content imaging (AID 483;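 active means visual image review flags a hit and inhibition of aggregation exceeds 20%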;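 further: compound exposure lasted 3 days before fixation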;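 on nuclei count: percent of the per-plate median nuclei count of sample wells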). Particulars: exon1htt(103Q)mCFP cell line, aggregate imaging, at 2 µM; inhibition of aggregation: stronger effect = higher value; nuclei count: measured here: cell count, toxicity.
Assay [3] is described as follows: inhibitors of E-selectin induction by TNFa, primary screen, imaging, HUVEC, immunofluorescence, MLSMR starter and 10KST1 sets (AID 487;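 active means visually confirmed hit in the image check and inhibition above 20%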;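 on inhibition: signal is fraction of cell area covered by stained E-selectin grains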;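 on nuclei count: 100% = median nuclei count of all wells on the same plate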). Particulars: HUVEC TNFalpha-induced E-selectin immunofluorescence imaging, at 2 µM; inhibition: stronger effect = higher value; nuclei count: measured here: cell number, toxicity.
For assay [4], the target named is Voltage-gated potassium channel subunit beta-2 (Rattus norvegicus) (UniProt P62483). The assay can be described thus: KvBeta enzyme negative modulators, primary screen, biochemical, NADPH fluorescence (AID 622;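 active means fluorescence slope higher than the sample average by over 3 SD, cut at about -0.22 in these data, passing the limit was not always enough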;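 further: slope of raw intensity against log time taken from 70 to 1610 s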). Particulars: recombinant KvBeta, 4-cyanobenzaldehyde reduction, at 10 µM, stronger effect = higher value.
Sequence of Voltage-gated potassium channel subunit beta-2 (Rattus norvegicus) (P62483 whole entry, looked up): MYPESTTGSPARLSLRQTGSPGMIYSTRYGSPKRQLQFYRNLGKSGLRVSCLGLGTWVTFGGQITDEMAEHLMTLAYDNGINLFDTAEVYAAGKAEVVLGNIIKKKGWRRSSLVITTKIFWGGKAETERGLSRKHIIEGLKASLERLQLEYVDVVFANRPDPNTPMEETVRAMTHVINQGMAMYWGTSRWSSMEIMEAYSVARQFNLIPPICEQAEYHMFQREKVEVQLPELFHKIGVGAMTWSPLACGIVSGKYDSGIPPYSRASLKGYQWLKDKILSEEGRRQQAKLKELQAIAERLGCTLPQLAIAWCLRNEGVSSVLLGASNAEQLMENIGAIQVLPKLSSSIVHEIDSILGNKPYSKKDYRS
The target is the same in assay [5]. The assay is described as follows: KvBeta positive modulators, primary screen, biochemical, NADPH fluorescence (AID 623;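 active means NADPH fluorescence slope more negative than the mean of all samples by about 3 SD, 99.7% confidence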;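 further: fluorescence intensity change per second fitted from 20 to 320 s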). Particulars: Recombinant KvBeta, NADPH fluorescence decrease slope, 10 min; at 10 µM; stronger effect = lower value.
The target in assay [6] is Alpha-2C adrenergic receptor (Homo sapiens) (UniProt P18825). The assay is described as follows: modulators of alpha2C/GIRK thallium flux, primary screen, cell-based, HEK293 alpha2C/GIRK1/2 (AID 624;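 active means fluorescence slope after compound addition differing from the mean of all screened samples at 99.7% confidence, in either direction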;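 further: slope of fluorescence ratio to pre-addition baseline per second over 15 to 24 s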). Particulars: thallium flux BTC fluorescence, at 10 µM, actives lie on both sides.
Sequence of Alpha-2C adrenergic receptor (Homo sapiens) (P18825 whole entry, looked up): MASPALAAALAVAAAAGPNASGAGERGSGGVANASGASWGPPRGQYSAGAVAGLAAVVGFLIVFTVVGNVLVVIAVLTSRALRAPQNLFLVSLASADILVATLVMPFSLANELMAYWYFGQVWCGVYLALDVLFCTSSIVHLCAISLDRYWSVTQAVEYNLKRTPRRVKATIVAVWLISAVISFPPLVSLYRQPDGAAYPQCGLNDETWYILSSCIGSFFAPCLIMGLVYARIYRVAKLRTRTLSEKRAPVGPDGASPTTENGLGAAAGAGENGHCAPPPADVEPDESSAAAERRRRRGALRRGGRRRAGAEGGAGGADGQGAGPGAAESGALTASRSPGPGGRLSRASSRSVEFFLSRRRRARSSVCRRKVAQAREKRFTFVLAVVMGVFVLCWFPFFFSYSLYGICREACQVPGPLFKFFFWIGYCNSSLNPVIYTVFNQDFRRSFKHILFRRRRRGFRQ
The nature of assay [7]: inhibitors of Sendai virus-induced IRF3 signaling, primary screen, TLR/RLR signaling modifier project, cell-based, Sendai virus stimulus, luciferase, 10K MLSCN set (AID 602276;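 active means inhibition at or above 50% at 10 µM; inactive means inhibition below 50%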;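 further: firefly luciferase from ISG56 promoter only with Renilla not read in this screen; 0% = Sendai virus plus DMSO and 100% = medium plus DMSO without virus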). As to conditions: HEK293 RL24 IRF3 luciferase reporter, at 10 µM, stronger effect = higher value. (In general: A reporter such as luciferase makes a cellular process visible.)
Assay [8] can be described thus: inhibitors of poly I:C-induced TLR3 signaling, primary screen, cell-based, poly I:C stimulus, luciferase, 10K MLSCN set (AID 602277). Particulars: HEK293-TLR3 RL24 IRF3 luciferase reporter, at 10 µM, stronger effect = higher value.

Take `C/C(N)=C(/C#N)C(=O)CSc1nnc(Nc2cccc(C)c2)s1`: the cell count in assay [1] came to 451. The inhibition in assay [1] is 2.9% (inactive); in assay [3], -79.4% (inactive); in assay [7], -7.88% (inactive); in assay [8], -32.1% (inactive). For the same compound, the inhibition of aggregation in assay [2] was 5.1% (inactive). Also, the nuclei count came to 101% in assay [2] and 130% in assay [3]. Moreover, in assay [4], the fluorescence slope is -0.492 (inactive). In addition, the NADPH fluorescence slope in assay [5] was -3.5e-05 (inactive). In addition, the slope in assay [6] is 0.00453 (inactive).
Take `COCCN(CCOC)Cc1c(C)[nH]c2ccccc2c1=O`: the cell count in assay [1] turned out to be 398. The inhibition is 6.8% (inactive) in assay [1], 1.8% (inactive) in assay [3], 3.05% (inactive) in assay [7] and 24.8% (inactive) in assay [8]. In assay [2], the inhibition of aggregation was 12.7% (inactive). Also, the figures for the nuclei count in assay [2] and in assay [3] were 93.3% and 104%, respectively. In assay [4], the fluorescence slope was -0.351 (inactive). Further, the NADPH fluorescence slope in assay [5] is -1.7e-05 (inactive). Besides, the slope in assay [6] is 0.00544 (inactive).
On to `COc1ccc(C(=O)Nc2ccc(C)cn2)c(OC)c1`, for which the cell count in assay [1] worked out at 283. In addition, the inhibition in assay [1] is 14.7% (inactive); in assay [3] it was -3.2% (inactive); in assay [7], -3.57% (inactive); in assay [8], 53.3% (active). For the same compound, the inhibition of aggregation in assay [2] was -14.1% (inactive). For the same compound, the figures for the nuclei count in assay [2] and in assay [3] were 79% and 101%, respectively. Further, in assay [4], the fluorescence slope was -0.469 (inactive). For the same compound, the NADPH fluorescence slope in assay [5] was -3.9e-05 (inactive). For the same compound, the slope in assay [6] was 0.00731 (inactive).
In the case of `CC(C)(Oc1ccc(Cl)cc1)C(=O)NCc1ccncc1`, the cell count in assay [1] was determined as 419. For the same compound, the inhibition was 5.2% (inactive) in assay [1], -85.3% (inactive) in assay [3], 11.3% (inactive) in assay [7] and 12.2% (inactive) in assay [8]. Besides, the inhibition of aggregation in assay [2] is -21% (inactive). Moreover, the results for the nuclei count in assay [2] and in assay [3] were 96.4% and 113%, respectively. For the same compound, the fluorescence slope in assay [4] was -0.297 (inactive). In assay [5], the NADPH fluorescence slope was -5.5e-05 (inactive). In addition, the slope in assay [6] is 0.00503 (inactive).
As for `COc1ccc(/C=N/n2cc(-c3ccc(OC)cc3)nc2N)cc1`, the cell count in assay [1] worked out at 351. Besides, the inhibition in assay [1] is 10.9% (inactive); in assay [3], 6.3% (inactive); in assay [7] it was 8.24% (inactive); in assay [8], 2.92% (inactive). For the same compound, in assay [2], the inhibition of aggregation is 2.2% (inactive). The nuclei count stood at 107% in assay [2] and 117% in assay [3]. Besides, the fluorescence slope in assay [4] is -0.246 (inactive). For the same compound, in assay [5], the NADPH fluorescence slope was 1.1e-05 (inactive). Further, the slope in assay [6] was 0.00586 (inactive).
With `CC(C)CN(C(=O)COC(=O)Cc1n[nH]c(=O)c2ccccc12)C1CCS(=O)(=O)C1` (centres undefined), in assay [1], the cell count amounted to 399. For the same compound, the inhibition was 1.7% (inactive) in assay [1], -65.6% (inactive) in assay [3], 12% (inactive) in assay [7] and 34.3% (inactive) in assay [8]. Besides, in assay [2], the inhibition of aggregation was 14.7% (inactive). In addition, the results for the nuclei count in assay [2] and in assay [3] were 96.8% and 108%, respectively. In assay [4], the fluorescence slope was -0.586 (inactive). For the same compound, the NADPH fluorescence slope in assay [5] was -1.4e-05 (inactive). Also, the slope in assay [6] was 0.00565 (inactive).
With `Cc1cc(C(=O)N2CCN(c3ncccn3)CC2)cs1`, the cell count in assay [1] was 401. Besides, the inhibition in assay [1] is -0.7% (inactive); in assay [3], 0.9% (inactive); in assay [7] it was 13.1% (inactive); in assay [8] it was -6.87% (inactive). The inhibition of aggregation in assay [2] was 4.3% (inactive). Besides, the results for the nuclei count in assay [2] and in assay [3] were 99% and 110%, respectively. The fluorescence slope in assay [4] is -0.591 (inactive). In addition, the NADPH fluorescence slope in assay [5] is -2.2e-05 (inactive). The slope in assay [6] is 0.00264 (inactive).
On to `C=CCN(CC=C)C(=O)c1ccncc1`, for which, in assay [1], the cell count amounted to 267. The inhibition in assay [1] was -14% (inactive); in assay [3] it was -86.3% (inactive); in assay [7], 4.76% (inactive); in assay [8], 5.55% (inactive). For the same compound, in assay [2], the inhibition of aggregation is 4.9% (inactive). Moreover, the figures for the nuclei count in assay [2] and in assay [3] were 53.2% and 110%, respectively. Moreover, the fluorescence slope in assay [4] is -0.501 (inactive). Moreover, the NADPH fluorescence slope in assay [5] is 1.1e-05 (inactive). Moreover, in assay [6], the slope was 0.00479 (inactive).
For `Cc1c(NC(=O)C2(c3ccccc3)CCOCC2)c(=O)n(-c2ccccc2)n1C`, in assay [1], the cell count is 552. Also, the inhibition in assay [1] was 11.5% (inactive); in assay [3], 25.9% (inactive); in assay [7] it was 0.891% (inactive); in assay [8], 9.22% (inactive). Besides, the inhibition of aggregation in assay [2] was 9.2% (inactive). In addition, the nuclei count in assay [2] amounted to 90.5%; in assay [3], 130%. Besides, the fluorescence slope in assay [4] was -0.435 (inactive). The NADPH fluorescence slope in assay [5] is 2.3e-05 (inactive). Further, in assay [6], the slope was 0.00624 (inactive).
As to `CCOC(=O)c1sc2nc(SCC(=O)NCc3ccco3)n(Cc3ccccc3)c(=O)c2c1C`, the cell count in assay [1] amounted to 395. Further, the inhibition is -1.1% (inactive) in assay [1], -22% (inactive) in assay [3], 5.1% (inactive) in assay [7] and 21.4% (inactive) in assay [8]. Also, the inhibition of aggregation in assay [2] was 0.8% (inactive). Moreover, the nuclei count in assay [2] is 89.7%; in assay [3] it was 99.6%. Moreover, the fluorescence slope in assay [4] is -0.449 (inactive). For the same compound, the NADPH fluorescence slope in assay [5] is -2.2e-05 (inactive). Besides, the slope in assay [6] is 0.00701 (inactive).
With `O=C(Nc1nc(-c2ccccn2)cs1)C1CC1`, in assay [1], the cell count was 673. The inhibition in assay [1] is -3.3% (inactive); in assay [3] it was -21% (inactive); in assay [7] it was -68.6% (inactive); in assay [8], -114% (inactive). The inhibition of aggregation in assay [2] is 2.7% (inactive). For the same compound, the nuclei count is 94.5% in assay [2] and 115% in assay [3]. Moreover, the fluorescence slope in assay [4] was -0.482 (inactive). The NADPH fluorescence slope in assay [5] was -7.5e-05 (inactive). Also, in assay [6], the slope was 0.00645 (inactive).
Turning to `C=CCn1c(CC#N)nnc1N1CCOCC1`, the cell count in assay [1] was 481. The inhibition was 0.7% (inactive) in assay [1], -92% (inactive) in assay [3], 6.66% (inactive) in assay [7] and 13.3% (inactive) in assay [8]. Further, the inhibition of aggregation in assay [2] was -15% (inactive). Moreover, the nuclei count came out at 116% in assay [2] and 118% in assay [3]. Further, the fluorescence slope in assay [4] is -0.487 (inactive). Further, the NADPH fluorescence slope in assay [5] was 2.7e-05 (inactive). Further, the slope in assay [6] is 0.00619 (inactive).
With `CCOC(=O)c1ccccc1NC(=O)c1ccc2c(=O)n3c(nc2c1)CCCCC3`, the cell count in assay [1] was found to be 472. The inhibition was 15.6% (inactive) in assay [1], -28.3% (inactive) in assay [3], 2.48% (inactive) in assay [7] and 32.9% (inactive) in assay [8]. The inhibition of aggregation in assay [2] is 9.6% (inactive). The nuclei count in assay [2] is 114%; in assay [3], 81.5%. Moreover, the fluorescence slope in assay [4] was -0.399 (inactive). In addition, the NADPH fluorescence slope in assay [5] is -1.5e-05 (inactive). In addition, the slope in assay [6] is 0.00636 (inactive).
On to `COc1cccc(NC(=O)NC2(C(F)(F)F)Oc3ccccc3O2)c1`, for which, in assay [1], the cell count was found to be 684. Moreover, the inhibition in assay [1] is -12.7% (inactive); in assay [3], -125% (inactive); in assay [7], 12.9% (inactive); in assay [8], 24.9% (inactive). In addition, the inhibition of aggregation in assay [2] is 0% (inactive). Also, the nuclei count in assay [2] amounted to 105%; in assay [3], 120%. In addition, in assay [4], the fluorescence slope is -0.476 (inactive). For the same compound, the NADPH fluorescence slope in assay [5] was -0.000362 (inactive). Also, the slope in assay [6] was 0.00501 (inactive).
